Results filed as inconclusive are left out. The source made the active and inactive calls. The call rests on the fitted dose curve; in most records, active means well fitted inhibition curve with a large enough effect; inconclusive means small, poorly fitted or top-dose-only effect; inactive means flat fitted curve, though single readings scatter.
Assay: High Content Imaging Cell-Based qHTS for Inhibitors of the mTORC1 Signaling Pathway in MEF (Tsc2-/-, p53-/-) Cells (AID 2666);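 further: percent of cells scored positive for phospho-rpS6 Ser235/236 immunostaining by imaging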
Details: at 38.3 µM (top of the series)
Outline: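 Cells were plated, dosed with compound after 24 hrs, and incubated another 24 hrs at 37 degree Celsius. Fixed cells were immunostained for phospho-rpS6 Ser235/236 and counterstained, and the normalized signal was scored as % active cells against rapamycin and DMSO controls.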

**Q.** For Nc1ncnc2nc(-c3ccc(N4CCOCC4)nc3)cc(-c3cccc(Br)c3)c12, which outcome is on record?
**A.** The outcome was “inactive”.

**Q.** With O=C(Nc1nc2ccccc2n1CCN1CCOCC1)c1cccc([N+](=O)[O-])c1 as the compound, how does the outcome read?
**A.** The outcome was “inactive”.

**Q.** With NC(N)=NC(=O)c1nc(Cl)c(N)nc1N as the compound, how does the outcome read?
**A.** The outcome was “inactive”.

**Q.** With Cc1[nH]c(=O)c(C#N)cc1-c1ccc2nccn2c1 as the compound, how does the outcome read?
**A.** Its outcome is “inactive”.

**Q.** Which outcome does the source give for O=c1n(CCCN2CCN(c3cccc(Cl)c3)CC2)nc2ccccn12 here?
**A.** Its outcome is “inactive”.

**Q.** Which outcome does the source give for Clc1cccc(Cl)c1NC1=NCCN1 here?
**A.** Its outcome is “inactive”.

**Q.** Which outcome does the source give for N[C@@H]1CONC1=O here?
**A.** Its outcome is “inactive”.

**Q.** For c1ccc([C@H]2CN3CCSC3=N2)cc1, which outcome is on record?
**A.** Its outcome is “inactive”.

**Q.** Which outcome does the source give for CC(C[N+](C)(C)C)OC(N)=O (configuration not stated) here?
**A.** Its outcome is “inactive”.

**Q.** For NS(=O)(=O)c1cc2c(cc1Cl)NC=NS2(=O)=O, which outcome is on record?
**A.** Its outcome is “inactive”.

**Q.** For CCCC(CCC)C(=O)O, which outcome is on record?
**A.** The outcome was “inactive”.

**Q.** For NC[C@H](O)c1ccc(O)c(O)c1, which outcome is on record?
**A.** Its outcome is “inactive”.

**Q.** With CC(C)(C)NCC(O)c1ccc(O)c(CO)c1 (configuration not stated) as the compound, how does the outcome read?
**A.** Its outcome is “inactive”.

**Q.** For Nc1nc2ccc(OC(F)(F)F)cc2s1, which outcome is on record?
**A.** The outcome was “inactive”.

**Q.** With O=C1CCc2cc(OCCCCc3nnnn3C3CCCCC3)ccc2N1 as the compound, how does the outcome read?
**A.** The outcome was “inactive”.

**Q.** Which outcome does the source give for Cc1cccc(-c2[nH]c(C(C)(C)C)nc2-c2ccc3nccnc3c2)n1 here?
**A.** The outcome was “inactive”.

**Q.** For Nc1nc2c(ncn2COCCO)c(=O)[nH]1, which outcome is on record?
**A.** The outcome was “inactive”.

**Q.** Which outcome does the source give for Cn1cnc([N+](=O)[O-])c1Sc1ncnc2nc[nH]c12 here?
**A.** The outcome was “inactive”.

**Q.** For Cc1oncc1C(=O)Nc1ccc(C(F)(F)F)cc1, which outcome is on record?
**A.** The outcome was “inactive”.

**Q.** Which outcome does the source give for Cc1ccc(N(CC2=NCCN2)c2cccc(O)c2)cc1 here?
**A.** Its outcome is “inactive”.

**Q.** Which outcome does the source give for C[C@]12CCC(=O)C=C1CC[C@@H]1[C@@H]2[C@@H](O)C[C@@]2(C)[C@H]1CC[C@]2(O)C(=O)CO here?
**A.** The outcome was “inactive”.

**Q.** With OC(CCN1CCCCC1)(c1ccccc1)C1CC2C=CC1C2 (configuration not stated) as the compound, how does the outcome read?
**A.** Its outcome is “inactive”.

Source: PubChem BioAssay (NCATS)
